Data published in the supplement of paper PMC6763611.

The molecules below were run on Plasmodium falciparum NF54 (assay: growth inhibition relative to untreated control; higher = more inhibition). Conditions: 5 µM; MM + chorismate end-products (CM screening medium); 72 h.
How it was run: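 Growth inhibition was measured by SYBR Green fluorescence, normalised to untreated wells and corrected for background from uninfected erythrocytes. The parasites were P. falciparum NF54 ring stages (1% hematocrit, 1% parasitemia) exposed to single 5 μM or 1 μM doses of test compounds for 72 h at 37 °C, in either minimal RPMI or minimal RPMI containing 2.2 μM folate, 7.3 μM pABA, 7.3 μM pHBA, 111 μM tyrosine, 90 μM phenylalanine and tryptophan.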
`O[C@@H](c1cc(C(F)(F)F)nc2c(C(F)(F)F)cccc12)[C@H]1CCCCN1` showed a growth inhibition of 91.5%.
`O=S(=O)(c1ccc(Cl)cc1)N1CCN(C(=S)NCc2ccco2)CC1` gave a growth inhibition of 94.3%.
With `O=C(Nc1nnc(-c2ccc(Cl)cc2)o1)c1cccc(C(F)(F)F)c1` the growth inhibition was 42.7%.
In the case of `Cc1cc(NC(=O)c2ccc(S(=O)(=O)N(Cc3ccccc3)C(C)C)cc2)no1`, the growth inhibition is reported as 99.8%.
Work on `O=C(Nc1ccc(F)c(-c2nc3cc(-c4ccccc4)cnc3[nH]2)c1)N1CCCC1` yielded a growth inhibition of 3.27%.
In the case of `CN1CCCC1CCO[C@](C)(c1ccccc1)c1ccc(Cl)cc1` (stereo partly drawn), the growth inhibition is reported as 98%.
For `CCc1ccc(S(=O)(=O)Nc2cc(CN3CCN(CCC(C)C)CC3)ccc2C)cc1`, the growth inhibition was 64.6%.
Molecule `COc1ccc(Cl)cc1NC(=O)CN(C)C(=O)c1cnn(-c2ccccc2)n1` has a growth inhibition of 85%.
In the case of `Nc1ncc(Br)cc1-c1nc2cc(Cl)cnc2[nH]1`, the growth inhibition is reported as 67.3%.
With `Cc1[nH]c2cc(F)cc(F)c2c(=O)c1-c1ccc(Oc2ccc(OC(F)(F)F)cc2)cc1` the growth inhibition was 87.3%.
With `N#Cc1nc(-c2ccccc2)oc1S(=O)(=O)c1ccc(Cl)cc1` the growth inhibition was 97.9%.
In the case of `Cc1ccc(S(=O)(=O)Nc2ccc(CN3CCN(C(=O)c4cccc(C#N)c4)CC3)cc2)cc1`, the growth inhibition is reported as 42.7%.
With `Cc1nn(C)cc1C(C)Nc1nncc(-c2ccc(C(F)(F)F)cc2)n1` (stereo not drawn) the growth inhibition was 99.9%.
With `O=C1N(Cc2cc3ccccc3s2)CC2CN(Cc3ccccc3)CCN12` (stereo not drawn) the growth inhibition was 96.5%.
`Nc1ncc(-c2ccc(C(F)(F)F)nc2)cc1-c1ccc(C(F)(F)F)nc1` gave a growth inhibition of 54.4%.
Work on `O=C(Nc1ccnc(-c2cccnc2)n1)c1cc(C(F)(F)F)cc(C(F)(F)F)c1` yielded a growth inhibition of 93.8%.
`Cc1nn2c(=O)c3c([nH]c2c1-c1ccc(Cl)cc1)CCCC3` was tested, and the growth inhibition was 7.72%.
In the case of `CCOc1ccc2cc(-c3nn(C(C)(C)C)c(N)c3C(N)=O)cnc2c1`, the growth inhibition is reported as 3.3%.
Molecule `Cc1noc(C)c1COc1cccc(C(=O)N=c2[nH]cccc2C)c1` has a growth inhibition of less than 0%.
`CC1CS(=O)(=O)CCN1/N=C/c1ccc([N+](=O)[O-])o1` (stereo not drawn) was tested, and the growth inhibition was less than 0%.
Molecule `CC(=O)N1CCN(c2ccc(Oc3ccc(Cl)cc3O)cc2)CC1` has a growth inhibition of less than 0%.
In the case of `Nc1ncnc2[nH]nc(Cc3cccc4ccccc34)c12`, the growth inhibition is reported as less than 0%.
For `CCCCc1ccc(NC(=O)Nc2ccc(O[C@H]3CCCC[C@@H]3N(C)c3ccccc3)c(F)c2)cc1`, the growth inhibition was 98.1%.
Work on `Clc1ccc(CCNc2cc(-c3ccccc3)nc3ncnn23)cc1` yielded a growth inhibition of 5.05%.
Molecule `COc1ccc(CCN2CCC(NCc3cccc(N(C)C)c3)CC2)cc1` has a growth inhibition greater than 100%.
`COc1cc2ncnc(NC3CCN(Cc4ccccc4)CC3)c2cc1OC` gave a growth inhibition of 99.3%.
`CCCCN(CCCC)c1c(C#N)cc(S(=O)(=O)Nc2ccccc2)cc1C#N` gave a growth inhibition of 39.9%.
For `Cc1cc(C)nc(-n2nc(C)cc2Nc2ccccc2)n1`, the growth inhibition was 69.8%.
In the case of `Cc1ncc(-c2ccnc(Nc3ccc(S(C)(=O)=O)cc3)n2)n1C(C)C`, the growth inhibition is reported as 42.1%.
Molecule `c1ccc(-c2nc(NC3CCCCC3)cc(C3CC3)n2)nc1` has a growth inhibition of 94.6%.
In the case of `Cc1ccccc1CN1CCC(O)(c2ccc(Cl)c(C(F)(F)F)c2)CC1`, the growth inhibition is reported as 82.6%.
With `CC(C)(C)c1cnc(NC(=O)c2ccccc2O)s1` the growth inhibition was 51.6%.
Work on `CC(C)(C)c1ccc(N[C@@H]2CCCC[C@H]2NC(=O)c2ccco2)cc1` yielded a growth inhibition of less than 0%.
Molecule `CS(=O)(=O)N1CCC(CCn2nc(Cc3cccc4ccccc34)c3c(N)ncnc32)CC1` has a growth inhibition of 41.3%.
`Cc1noc(C)c1C(=O)N1CCCC(c2[nH]c3c(C)cccc3c2-c2ccncc2)C1` (stereo not drawn) showed a growth inhibition of 92.6%.
Work on `CCOC(=O)c1cc(-c2csc(Nc3c(C)cc(C)cc3C)n2)on1` yielded a growth inhibition of 34.3%.
`COC(=O)c1cccc2oc(-c3cccc(OC)c3NC(=O)c3cc(-c4ccccc4)on3)nc12` gave a growth inhibition of less than 0%.
In the case of `FC(F)(F)c1cc(NCCc2ccccc2)nc(-c2ccccn2)n1`, the growth inhibition is reported as 0.0785%.
`O=C(NC1CC1)c1ccc(N2CCOc3ccc(Cl)cc32)s1` showed a growth inhibition of 95.1%.

Same assay, conditions: 5 µM; minimal medium (MM); 72 h
With `O[C@@H](c1cc(C(F)(F)F)nc2c(C(F)(F)F)cccc12)[C@H]1CCCCN1` the growth inhibition was 85.5%.
Work on `O=S(=O)(c1ccc(Cl)cc1)N1CCN(C(=S)NCc2ccco2)CC1` yielded a growth inhibition of 92.6%.
Molecule `O=C(Nc1nnc(-c2ccc(Cl)cc2)o1)c1cccc(C(F)(F)F)c1` has a growth inhibition of less than 0%.
For `Cc1cc(NC(=O)c2ccc(S(=O)(=O)N(Cc3ccccc3)C(C)C)cc2)no1`, the growth inhibition was 93.1%.
Work on `O=C(Nc1ccc(F)c(-c2nc3cc(-c4ccccc4)cnc3[nH]2)c1)N1CCCC1` yielded a growth inhibition of less than 0%.
`CN1CCCC1CCO[C@](C)(c1ccccc1)c1ccc(Cl)cc1` (stereo partly drawn) gave a growth inhibition of 93.3%.
With `CCc1ccc(S(=O)(=O)Nc2cc(CN3CCN(CCC(C)C)CC3)ccc2C)cc1` the growth inhibition was 13.6%.
With `COc1ccc(Cl)cc1NC(=O)CN(C)C(=O)c1cnn(-c2ccccc2)n1` the growth inhibition was 98.3%.
Work on `Nc1ncc(Br)cc1-c1nc2cc(Cl)cnc2[nH]1` yielded a growth inhibition of 89.1%.
In the case of `Cc1[nH]c2cc(F)cc(F)c2c(=O)c1-c1ccc(Oc2ccc(OC(F)(F)F)cc2)cc1`, the growth inhibition is reported as greater than 100%.
With `N#Cc1nc(-c2ccccc2)oc1S(=O)(=O)c1ccc(Cl)cc1` the growth inhibition was 55%.
With `Cc1ccc(S(=O)(=O)Nc2ccc(CN3CCN(C(=O)c4cccc(C#N)c4)CC3)cc2)cc1` the growth inhibition was less than 0%.
`Cc1nn(C)cc1C(C)Nc1nncc(-c2ccc(C(F)(F)F)cc2)n1` (stereo not drawn) showed a growth inhibition of 91.7%.
In the case of `O=C1N(Cc2cc3ccccc3s2)CC2CN(Cc3ccccc3)CCN12` (stereo not drawn), the growth inhibition is reported as 94.8%.
With `Nc1ncc(-c2ccc(C(F)(F)F)nc2)cc1-c1ccc(C(F)(F)F)nc1` the growth inhibition was 53.9%.
`O=C(Nc1ccnc(-c2cccnc2)n1)c1cc(C(F)(F)F)cc(C(F)(F)F)c1` was tested, and the growth inhibition was 86.6%.
For `Cc1nn2c(=O)c3c([nH]c2c1-c1ccc(Cl)cc1)CCCC3`, the growth inhibition was 16.2%.
Molecule `CCOc1ccc2cc(-c3nn(C(C)(C)C)c(N)c3C(N)=O)cnc2c1` has a growth inhibition of less than 0%.
Molecule `Cc1noc(C)c1COc1cccc(C(=O)N=c2[nH]cccc2C)c1` has a growth inhibition of less than 0%.
`CC1CS(=O)(=O)CCN1/N=C/c1ccc([N+](=O)[O-])o1` (stereo not drawn) showed a growth inhibition of less than 0%.
`CC(=O)N1CCN(c2ccc(Oc3ccc(Cl)cc3O)cc2)CC1` was tested, and the growth inhibition was less than 0%.
In the case of `Nc1ncnc2[nH]nc(Cc3cccc4ccccc34)c12`, the growth inhibition is reported as less than 0%.
Work on `CCCCc1ccc(NC(=O)Nc2ccc(O[C@H]3CCCC[C@@H]3N(C)c3ccccc3)c(F)c2)cc1` yielded a growth inhibition of 85.4%.
With `Clc1ccc(CCNc2cc(-c3ccccc3)nc3ncnn23)cc1` the growth inhibition was less than 0%.
`COc1ccc(CCN2CCC(NCc3cccc(N(C)C)c3)CC2)cc1` was tested, and the growth inhibition was 94.6%.
In the case of `COc1cc2ncnc(NC3CCN(Cc4ccccc4)CC3)c2cc1OC`, the growth inhibition is reported as 92.2%.
`CCCCN(CCCC)c1c(C#N)cc(S(=O)(=O)Nc2ccccc2)cc1C#N` gave a growth inhibition of 35.7%.
`Cc1cc(C)nc(-n2nc(C)cc2Nc2ccccc2)n1` gave a growth inhibition of 34.2%.
In the case of `Cc1ncc(-c2ccnc(Nc3ccc(S(C)(=O)=O)cc3)n2)n1C(C)C`, the growth inhibition is reported as 45.6%.
Work on `c1ccc(-c2nc(NC3CCCCC3)cc(C3CC3)n2)nc1` yielded a growth inhibition of 93.6%.
`Cc1ccccc1CN1CCC(O)(c2ccc(Cl)c(C(F)(F)F)c2)CC1` was tested, and the growth inhibition was 76.2%.
In the case of `CC(C)(C)c1cnc(NC(=O)c2ccccc2O)s1`, the growth inhibition is reported as 3.99%.
Work on `CC(C)(C)c1ccc(N[C@@H]2CCCC[C@H]2NC(=O)c2ccco2)cc1` yielded a growth inhibition of 1.67%.
For `CS(=O)(=O)N1CCC(CCn2nc(Cc3cccc4ccccc34)c3c(N)ncnc32)CC1`, the growth inhibition was less than 0%.
For `Cc1noc(C)c1C(=O)N1CCCC(c2[nH]c3c(C)cccc3c2-c2ccncc2)C1` (stereo not drawn), the growth inhibition was 92.4%.
Work on `CCOC(=O)c1cc(-c2csc(Nc3c(C)cc(C)cc3C)n2)on1` yielded a growth inhibition of less than 0%.
`COC(=O)c1cccc2oc(-c3cccc(OC)c3NC(=O)c3cc(-c4ccccc4)on3)nc12` gave a growth inhibition of less than 0%.
`FC(F)(F)c1cc(NCCc2ccccc2)nc(-c2ccccn2)n1` showed a growth inhibition of less than 0%.
With `O=C(NC1CC1)c1ccc(N2CCOc3ccc(Cl)cc32)s1` the growth inhibition was 91.5%.
